Hits are enriched below; roughly 2.9% of the tested compounds scored in any of these assays.
ADAM17 inh: inhibits human ADAM17 | inhibition, % at 6.95 µM | P78536 | AID 720648 | recombinant ADAM17, EDANS/DABCYL FRET peptide cleavage | 370,000 tested, 0.83% active;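 active means inhibition above the mean of compounds lying between control limits plus 3 SD, set per campaign, cut at about 8.5% in these data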;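 further: 0% = DMSO-only wells as the low control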
Target sequence (P78536 215-824 limits assumed): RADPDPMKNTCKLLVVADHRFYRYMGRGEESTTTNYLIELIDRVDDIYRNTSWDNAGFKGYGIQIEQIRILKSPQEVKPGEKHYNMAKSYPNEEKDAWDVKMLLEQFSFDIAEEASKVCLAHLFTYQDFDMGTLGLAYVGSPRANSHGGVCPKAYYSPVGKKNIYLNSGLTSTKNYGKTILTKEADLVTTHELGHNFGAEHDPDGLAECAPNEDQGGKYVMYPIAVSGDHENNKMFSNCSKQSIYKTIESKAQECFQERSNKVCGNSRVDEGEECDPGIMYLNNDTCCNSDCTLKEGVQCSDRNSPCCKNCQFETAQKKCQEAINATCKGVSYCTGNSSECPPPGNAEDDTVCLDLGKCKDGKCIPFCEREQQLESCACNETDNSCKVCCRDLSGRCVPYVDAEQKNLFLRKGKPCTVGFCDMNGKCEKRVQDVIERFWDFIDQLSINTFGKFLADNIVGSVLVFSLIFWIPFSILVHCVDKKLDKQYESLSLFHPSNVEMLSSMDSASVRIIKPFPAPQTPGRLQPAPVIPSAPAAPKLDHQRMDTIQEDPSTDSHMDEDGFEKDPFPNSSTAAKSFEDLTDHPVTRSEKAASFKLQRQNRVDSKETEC
PLC-gamma1 inh: blocks human PLC-gamma1 enzyme activity. P19174. purified PLC-gamma1, fluorogenic substrate, fluorescence. inhibition, % at 12.2 µM. 370,000 tested, 0.84% active. AID 720700; in the data active means inhibition above about 9.5%
PLCb3 inh: inhibitors of human phospholipase C beta3; Q01970; Purified PLC-beta3, fluorogenic substrate, fluorescence; inhibition, % at 12.2 µM; 370,000 tested, 0.18% active; AID 720704;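 further: 0% = median of compound wells on plate and 100% = full blocker control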
proKLK7 act: proKLK7 (human) activation, primary screen. P49862. purified proKLK7, EDANS-DABCYL substrate fluorescence; 100% is mature enzyme control, 0% vehicle. activation, % at 7 µM. 370,000 tested, 0.9% active;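 active means activation above the mean of all tested compounds plus 3 SD, computed per campaign excluding outliers beyond control limits, cut at about 13% in these data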
ADAM10 inh: inhibits human ADAM10; O14672; recombinant ADAM10, EDANS/DABCYL FRET peptide cleavage, 3 h; inhibition, % at 7 µM; 370,000 tested, 0.62% active; AID 720582;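 active means inhibition above a per-campaign cutoff equal to the mean of compounds falling between control-based bounds plus 3 SD, cut at about 20% in these data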;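 further: 0% = DMSO wells while the 100% control is not disclosed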
PLCg1 ctr: PLC-gamma1 inhibition, counter-screen for PLC-beta3 hits; shares compounds with PLC-gamma1 inh; purified PLC-gamma1, fluorogenic substrate, fluorescence; inhibition, % at 12.3 µM; 3,300 tested, 3.1% active; in the data active means inhibition above about 9.5%
PLCb3 confirm: human PLC-beta3 inhibition, confirmation; shares compounds with PLC-gamma1 inh; purified PLC-beta3, fluorogenic substrate fluorescence; inhibition, % at 12.3 µM; 3,300 tested, 1% active; AID 743261
* marks the source's active call; other numbers are inactive results. Unless noted, no stated cut-off is given here; in the data, active means inhibition above about 11%; inactive means the rest.

What do the screens show for `COc1ccc(OC)c2c1sc(=NC(=O)C(C)C)n2C`?
ADAM17 inh: 0.6; PLC-gamma1 inh: -3.7; PLCb3 inh: -1.0; proKLK7 act: -0.3; ADAM10 inh: 1.5

Results for O=C(NC(N1CCOCC1)C(Cl)(Cl)Cl)c1cc([N+](=O)[O-])cc([N+](=O)[O-])c1 (stereo unspecified) ?
ADAM17 inh: -1.7; PLC-gamma1 inh: 0.5; PLCb3 inh: 0.9; proKLK7 act: 0.2; ADAM10 inh: -4.2

How did CC1(C)Cc2ccccc2C(/C(=N/O)C(N)=O)=N1 do in these assays?
ADAM17 inh: 2.2; PLC-gamma1 inh: 11.4*; PLCb3 inh: 5.2; proKLK7 act: 0.2; ADAM10 inh: 10.3; PLCg1 ctr: 2.1; PLCb3 confirm: 1.4

What do the screens show for `O=c1c2[nH]c3ccccc3c2ncn1CCN1CCOCC1`?
ADAM17 inh: -3.7; PLC-gamma1 inh: 9.6*; PLCb3 inh: 6.4; proKLK7 act: -0.4; ADAM10 inh: 0.7; PLCg1 ctr: 0.6; PLCb3 confirm: -0.9

How did O=C(OCc1ccc([N+](=O)[O-])cc1)c1ccc2ccccc2n1 do in these assays?
ADAM17 inh: -2.5; PLC-gamma1 inh: 2.4; PLCb3 inh: -6.5; proKLK7 act: 0.8; ADAM10 inh: -1.0

How did Cc1cc(NC(=O)c2ccco2)no1 do in these assays?
ADAM17 inh: 0.2; PLC-gamma1 inh: 17.6*; PLCb3 inh: 4.5; proKLK7 act: 0.5; ADAM10 inh: 4.4; PLCg1 ctr: -3.2; PLCb3 confirm: 0.8

Results for Nc1ncccc1OCc1cccc(C(F)(F)F)c1 ?
ADAM17 inh: -2.5; PLC-gamma1 inh: -1.1; PLCb3 inh: -8.3; proKLK7 act: -0.4; ADAM10 inh: -2.5

What do the screens show for `C[C@@H](NC(=O)c1[nH]cnc1C(=O)Nc1ccccc1)c1ccccc1`?
ADAM17 inh: 3.1; PLC-gamma1 inh: 1.7; PLCb3 inh: 0.2; proKLK7 act: 0.1; ADAM10 inh: 15.8

How did C=CC[C@@H](CC(=O)N[C@H](CO)Cc1ccccc1)C(=O)N[C@@H](COC(=O)[C@@H](CC=C)CC(=O)OC(C)(C)C)Cc1c[nH]c2ccccc12 do in these assays?
ADAM17 inh: 5.0; PLC-gamma1 inh: 11.9*; PLCb3 inh: 2.6; proKLK7 act: 0.3; ADAM10 inh: 17.1; PLCg1 ctr: -4.6; PLCb3 confirm: 2.5

Results for O=C(NCc1ccncc1)C1COc2ccccc2O1 (stereo unspecified) ?
ADAM17 inh: -3.7; PLC-gamma1 inh: 0.8; PLCb3 inh: -0.9; proKLK7 act: -0.5; ADAM10 inh: 2.9

How did CC(NC(=O)c1ccc(F)cc1)c1ccc2c(c1)CCCC2 (stereo unspecified) do in these assays?
ADAM17 inh: 2.1; PLC-gamma1 inh: 13.1*; PLCb3 inh: 13.6*; proKLK7 act: -0.3; ADAM10 inh: 12.4; PLCg1 ctr: 2.9; PLCb3 confirm: 0.1

How did CC(C)(N[C@@H](Cc1ccccc1)C(=O)NCC(c1ccccc1)c1ccccc1)C(=O)NC1CCCCC1 do in these assays?
ADAM17 inh: -2.2; PLC-gamma1 inh: -1.4; PLCb3 inh: 0.0; ADAM10 inh: -7.5

What do the screens show for `CC12CCC(=O)C=C1CCC1C2C(O)CC2(C)C1CCC2(O)C(=O)CO` (stereo unspecified)?
ADAM17 inh: -6.2; PLC-gamma1 inh: 10.9*; PLCb3 inh: -2.2; proKLK7 act: 0.0; ADAM10 inh: -17.2; PLCg1 ctr: -5.9; PLCb3 confirm: 1.1

How did CN(C)C(=O)c1cc(Cl)ccc1Sc1cc(Cl)ccc1Cl do in these assays?
ADAM17 inh: -3.1; PLC-gamma1 inh: -0.6; PLCb3 inh: -0.7; proKLK7 act: 0.0; ADAM10 inh: 6.9

What do the screens show for `O=C(c1ccc(S(=O)(=O)N2CCCC2)cc1)N1CCCCC1`?
ADAM17 inh: 0.9; PLC-gamma1 inh: 2.9; PLCb3 inh: -6.3; proKLK7 act: -0.3; ADAM10 inh: -11.1

How did Nc1nc2nccc(-c3ccccn3)n2n1 do in these assays?
ADAM17 inh: -120.5; PLC-gamma1 inh: -270.5; PLCb3 inh: -293.7; proKLK7 act: 11.4; ADAM10 inh: -336.9

How did CCOc1ncccc1C(=O)N=c1sccn1C do in these assays?
ADAM17 inh: 6.9; PLC-gamma1 inh: 12.3*; PLCb3 inh: -2.4; proKLK7 act: 0.1; ADAM10 inh: -13.9; PLCg1 ctr: -4.3; PLCb3 confirm: 0.6

What do the screens show for `Cc1ccccc1CN1CCCCC(NC(=O)c2ccc(-c3ccccc3)cc2)C1=O` (stereo unspecified)?
ADAM17 inh: 3.1; PLC-gamma1 inh: 11.9*; PLCb3 inh: 2.1; proKLK7 act: -0.1; ADAM10 inh: 13.3; PLCg1 ctr: 2.7; PLCb3 confirm: 1.7

How did N#Cc1ccccc1OCC(=O)NNC(=O)CCC1CCCC1 do in these assays?
ADAM17 inh: 6.3; PLC-gamma1 inh: 11.7*; PLCb3 inh: 0.6; proKLK7 act: 0.6; ADAM10 inh: 3.7; PLCg1 ctr: -5.8; PLCb3 confirm: -3.1

What do the screens show for `Cc1ccc(C(=O)CCC(=O)Nc2ccc(Cl)c(S(=O)(=O)Nc3cccc(Cl)c3)c2)cc1`?
ADAM17 inh: 8.5; PLC-gamma1 inh: 10.7*; PLCb3 inh: 1.8; proKLK7 act: -0.2; ADAM10 inh: 8.7; PLCg1 ctr: -2.2; PLCb3 confirm: -9.2

What do the screens show for `O=C(Nc1ccc2c(c1)OCO2)C1CC(c2ccc(Cl)cc2)=NO1` (stereo unspecified)?
ADAM17 inh: -2.0; PLC-gamma1 inh: 0.8; PLCb3 inh: -0.5; proKLK7 act: 1.2; ADAM10 inh: 0.0

Results for O=C(O)c1ccccc1N1C(=O)C2C3c4ccccc4C(Br)(c4ccccc43)C2C1=O (stereo unspecified) ?
ADAM17 inh: -0.5; PLC-gamma1 inh: 17.9*; PLCb3 inh: -4.2; proKLK7 act: -0.2; ADAM10 inh: 1.1; PLCg1 ctr: 0.1; PLCb3 confirm: 2.4

Results for O=C(NN1C(=O)c2ccccc2NC12CCCCC2)c1ccccc1 ?
ADAM17 inh: -46.9; PLC-gamma1 inh: -61.1; PLCb3 inh: -80.7; proKLK7 act: 2.7; ADAM10 inh: -137.1

How did Cc1nc([N+](=O)[O-])c(Br)n1CC(=O)c1ccc(Cl)cc1 do in these assays?
ADAM17 inh: -1.4; PLC-gamma1 inh: 9.7*; PLCb3 inh: 0.7; proKLK7 act: 0.2; ADAM10 inh: 2.5; PLCg1 ctr: 2.0; PLCb3 confirm: 0.4

What do the screens show for `Cc1cccc(Cl)c1-n1nnnc1C1(C)CSCC(=O)N1Cc1ccc(F)cc1` (stereo unspecified)?
ADAM17 inh: -1.4; PLC-gamma1 inh: 0.2; PLCb3 inh: -0.3; proKLK7 act: 0.3; ADAM10 inh: 0.0

Results for N#CC1(NC(=O)CSc2nc3ccccc3s2)CCCCC1 ?
ADAM17 inh: 5.2; PLC-gamma1 inh: 11.6*; PLCb3 inh: 4.5; proKLK7 act: 0.2; ADAM10 inh: 6.4; PLCg1 ctr: -1.9; PLCb3 confirm: 4.8
